Outcome and AC50 data for 6 compounds are collected here from PubChem BioAssay (EPA / NIEHS).

Values joined by “and” are separate entries in the source; they are usually repeats but may differ in a detail not shown here. Equal entries are not always repeated. Some structures have more than one record in an assay (separate samples or runs), and their calls can disagree. Active and inactive are the calls of the source. Rule for the calls: active = hit-call score of the fitted dose curve at least 0.9, where 1 is the maximum; inactive = score below 0.9.

Read-out in assay [1]: Tissue plasminogen activator (tPA), PLAT (gene 5327)
The assay can be described thus: BSK_BE3C_tPA: BioMAP Diversity Plus: BE3C Assay for Tissue plasminogen activator (tPA) Biomarker Activity (AID 2283041).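 Note: tPA level quantified by ELISA one day after compound addition.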 Conditions: primary human bronchial epithelial cells; actives raise or lower the signal. In a few lines:
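Gain- or loss-of-signal in tPA, measured by ELISA, derived by bidirectional fitting against DMSO. Cells: human primary bronchial epithelial; read at 24 h after chemical dosing.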

Read-out in assay [2]: Interleukin-8 (IL8), CXCL8 (gene 3576)
The assay can be described thus: BSK_CASM3C_IL8: BioMAP Diversity Plus: CASM3C Assay for Interleukin-8 (IL8) Biomarker Activity (AID 2283042).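 Note: IL-8 protein level quantified by ELISA.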 Conditions: primary human coronary artery smooth muscle cells; actives raise or lower the signal.

Read-out in assay [3]: Human Leukocyte Antigen - DR isotype (HLADR), HLA-DRA (gene 3122)
The assay can be described thus: BSK_CASM3C_HLADR: BioMAP Diversity Plus: CASM3C Assay for Human Leukocyte Antigen - DR isotype (HLADR) Biomarker Activity (AID 2283043).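 Note: cell-surface HLA-DR protein level quantified by ELISA.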 Conditions: primary human coronary artery smooth muscle cells; actives raise or lower the signal.

Read-out in assay [4]: Macrophage colony-stimulating factor (MCSF), CSF1 (gene 1435)
The assay can be described thus: BSK_CASM3C_MCSF: BioMAP Diversity Plus: CASM3C Assay for Macrophage colony-stimulating factor (MCSF) Biomarker Activity (AID 2283044).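 Note: M-CSF protein amount quantified by ELISA after 24 h exposure.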 Conditions: primary human coronary artery smooth muscle cells; actives raise or lower the signal.

Read-out in assay [5]: Low-density lipoprotein receptor (LDLR), LDLR (gene 3949)
The assay can be described thus: BSK_CASM3C_LDLR: BioMAP Diversity Plus: CASM3C Assay for Low-density lipoprotein receptor (LDLR) Biomarker Activity (AID 2283045).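 Note: LDLR protein level on the cell surface quantified by ELISA.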 Conditions: primary human coronary artery smooth muscle cells; actives raise or lower the signal.

Read-out in assay [6]: Monocyte Chemoattractant Protein-1 (MCP1), CCL2 (gene 6347)
The assay can be described thus: BSK_CASM3C_MCP1: BioMAP Diversity Plus: CASM3C Assay for Monocyte Chemoattractant Protein-1 (MCP1) Biomarker Activity (AID 2283046).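 Note: MCP-1 level quantified by ELISA 24 h after dosing.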 Conditions: primary human coronary artery smooth muscle cells; actives raise or lower the signal.

Assay [7] can be described thus: BSK_CASM3C_Proliferation: Cell Proliferation Assessment in the BioMAP Diversity Plus: CASM3C Assay (AID 2283047).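 Note: sulforhodamine B total protein stain as relative cell number at 560 nm; sub-confluent cells exposed 48 h before staining; fitted both ways against DMSO so gain or loss of cell number.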 Conditions: primary human coronary artery smooth muscle cells.
Read-out in assay [8]: Monokine induced gamma interferon (MIG), CXCL9 (gene 4283)
The assay can be described thus: BSK_CASM3C_MIG: BioMAP Diversity Plus: CASM3C Assay for Monokine induced gamma interferon (MIG) Biomarker Activity (AID 2283048).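 Note: MIG protein level measured by ELISA.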 Conditions: primary human coronary artery smooth muscle cells; actives raise or lower the signal.

Read-out in assay [9]: serum amyloid A (SAA), SAA1 (gene 6288)
The assay can be described thus: BSK_CASM3C_SAA: BioMAP Diversity Plus: CASM3C Assay for serum amyloid A (SAA) Biomarker Activity (AID 2283049).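 Note: SAA protein level quantified by ELISA.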 Conditions: primary human coronary artery smooth muscle cells; actives raise or lower the signal.

A short description of assay [10]: BSK_CASM3C_SRB: Viability Assessment in the BioMAP Diversity Plus: CASM3C Assay (AID 2283050).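 Note: total protein by SRB staining as cytotoxicity measure in parallel cultures; cells exposed to compound for 24 h.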 Conditions: primary human coronary artery smooth muscle cells.
Read-out in assay [11]: Thrombomodulin, THBD (gene 7056)
The assay can be described thus: BSK_CASM3C_Thrombomodulin: BioMAP Diversity Plus: CASM3C Assay for Thrombomodulin Biomarker Activity (AID 2283051).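 Note: thrombomodulin protein level measured by ELISA 24 h after dosing.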 Conditions: primary human coronary artery smooth muscle cells; actives raise or lower the signal.

Read-out in assay [12]: Tissue Factor, F3 (gene 2152)
The assay can be described thus: BSK_CASM3C_TissueFactor: BioMAP Diversity Plus: CASM3C Assay for Tissue Factor Biomarker Activity (AID 2283052).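 Note: cell surface tissue factor protein level read by ELISA.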 Conditions: primary human coronary artery smooth muscle cells; actives raise or lower the signal.

Read-out in assay [13]: Interferon-gamma inducible Protein 10 (IP10), CXCL10 (gene 3627)
The assay can be described thus: BSK_hDFCGF_IP10: BioMAP Diversity Plus: hDFCGF Assay for Interferon-gamma inducible Protein 10 (IP10) Biomarker Activity (AID 2283053). Conditions: primary human foreskin fibroblasts; actives raise or lower the signal. In a few lines:
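Cells: human dermal foreskin fibroblasts. Exposure: 24 h post-dosing. Detection: IP-10 ELISA, with values expressed against DMSO controls and fitted in both directions.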

Read-out in assay [14]: Urokinase-type plasminogen activator receptor (uPAR), PLAUR (gene 5329)
The assay can be described thus: BSK_CASM3C_uPAR: BioMAP Diversity Plus: CASM3C Assay for Urokinase-type plasminogen activator receptor (uPAR) Biomarker Activity (AID 2283054).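 Note: cell-surface uPAR protein level quantified by ELISA.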 Conditions: primary human coronary artery smooth muscle cells; actives raise or lower the signal.

Read-out in assay [15]: Vascular cell adhesion molecule 1 (VCAM1), VCAM1 (gene 7412)
The assay can be described thus: BSK_CASM3C_VCAM1: BioMAP Diversity Plus: CASM3C Assay for Vascular cell adhesion molecule 1 (VCAM1) Biomarker Activity (AID 2283055).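 Note: VCAM-1 protein level quantified by ELISA on the cells.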 Conditions: primary human coronary artery smooth muscle cells; actives raise or lower the signal.

Read-out in assay [16]: Collagen III, COL3A1 (gene 1281)
The assay can be described thus: BSK_hDFCGF_CollagenIII: BioMAP Diversity Plus: hDFCGF Assay for Collagen III Biomarker Activity (AID 2283056). Conditions: primary human foreskin fibroblasts; actives raise or lower the signal. In a few lines: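 Human foreskin primary fibroblasts were exposed to test chemicals for 24 h, after which collagen III was quantified by ELISA. Activity was fitted bidirectionally against DMSO as negative control and baseline.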

Read-out in assay [17]: Epidermal growth factor receptor (EGFR), EGFR (gene 1956)
The assay can be described thus: BSK_hDFCGF_EGFR: BioMAP Diversity Plus: hDFCGF Assay for Epidermal growth factor receptor (EGFR) Biomarker Activity (AID 2283057). Conditions: primary human foreskin fibroblasts; actives raise or lower the signal. An outline of the steps:
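Dosing human primary skin fibroblasts, then measuring surface EGFR by ELISA at 24 h, gives the endpoint; gains and losses relative to DMSO were fitted in both directions.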

Read-out in assay [18]: Interleukin-8 (IL8), CXCL8 (gene 3576)
The assay can be described thus: BSK_hDFCGF_IL8: BioMAP Diversity Plus: hDFCGF Assay for Interleukin-8 (IL8) Biomarker Activity (AID 2283058). Conditions: primary human foreskin fibroblasts; actives raise or lower the signal. In a few lines: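 hDFCGF human dermal fibroblasts; 24 h chemical exposure; IL-8 by ELISA; bidirectional curve fit vs DMSO baseline; gain or loss of signal scored.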

Assay [19] can be described thus: BSK_hDFCGF_Proliferation: Cell Proliferation Assessment in the BioMAP Diversity Plus: hDFCGF Assay (AID 2283059).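 Note: curves fitted for both rise and fall of signal versus DMSO baseline.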 Conditions: primary human foreskin fibroblasts. In a few lines:
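Primary human foreskin fibroblasts, sub-confluent; […]; 10% TCA fix, 0.1% SRB stain, A560 total protein. Gain/loss fitted bidirectionally vs DMSO control.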

Read-out in assay [20]: Macrophage colony-stimulating factor (MCSF), CSF1 (gene 1435)
The assay can be described thus: BSK_hDFCGF_MCSF: BioMAP Diversity Plus: hDFCGF Assay for Macrophage colony-stimulating factor (MCSF) Biomarker Activity (AID 2283060). Conditions: primary human foreskin fibroblasts; actives raise or lower the signal. In a few lines:
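Human foreskin primary fibroblasts were treated with test chemical for 24 h, and M-CSF was then measured by ELISA. Data were fitted bidirectionally against DMSO as the negative control and activity baseline.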

One may read the AC50 as the concentration giving half of the maximal activity seen. Turning to `O=C(O)C(F)(F)C(F)(F)C(F)(F)C(F)(F)C(F)(F)C(F)(F)C(F)(F)C(F)F`, the outcome in assay [1], in assay [2], in [3], in assay [4], in assay [5] and in assay [6] was inactive. Also, the result in [7], in [8], in assay [9], in assay [10], in assay [11] and in assay [12] was inactive. Also, the outcome in assay [13], in [14], in [15], in assay [16], in assay [17] and in assay [18] was inactive. In addition, the outcome in assay [19] and in [20] was inactive. Moreover, the half-maximal activity concentration (AC50) in [16] is 10700 nM (active).
For `CC(C)(C)c1cccc(O)c1`, the outcome in assay [1], in [2], in assay [3], in [4], in [5] and in assay [6] was inactive. The result in assay [7], in assay [8], in [9], in assay [10], in [11] and in assay [12] was inactive. In addition, the result in [13], in assay [14], in [15], in assay [16], in assay [17] and in assay [18] was inactive. Moreover, the result in assay [19] and in [20] was inactive.
As for `CCOC(=O)C=Cc1ccccc1`, the outcome in [1], in assay [2], in assay [3], in assay [4], in assay [5] and in assay [6] was inactive. Also, the result in assay [7], in [8], in [9], in [10], in assay [11] and in assay [13] was inactive. The result in [14], in assay [15], in [16], in assay [17], in assay [18] and in assay [19] was inactive. Also, the outcome in [20] was inactive. In addition, in assay [12], the concentration at half-maximal activity (AC50) was 23.9 nM (active).
For `OCCN1CCOCC1`, the outcome in assay [1], in [2], in assay [3], in [4], in [5] and in [6] was inactive. Further, the outcome in assay [7], in assay [8], in [9], in [10], in [11] and in assay [13] was inactive. Moreover, the outcome in assay [14], in assay [15], in [16], in assay [17], in assay [18] and in [19] was inactive. The outcome in [20] was inactive. The half-maximal activity concentration (AC50) in assay [12] is 2220 nM (active).
In the case of `CC(C)(CO)CO`, the result in [1], in [2], in assay [3], in assay [4], in assay [5] and in [6] was inactive. The result in assay [7], in [8], in assay [9], in assay [10], in assay [11] and in [12] was inactive. The result in [13], in assay [14], in assay [15], in assay [16], in [17] and in assay [18] was inactive. The outcome in assay [19] and in assay [20] was inactive.
Regarding `O=S(=O)(O)C(F)(F)C(F)(F)OC(F)(F)C(F)(F)F`, the outcome in [1], in assay [2], in assay [3], in assay [4], in assay [5] and in assay [6] was inactive. The outcome in assay [7], in [8], in assay [10], in [11], in assay [12] and in [13] was inactive. Also, the outcome in [14], in [15], in assay [16], in assay [17], in assay [18] and in [19] was inactive. The result in assay [20] was inactive. In [9], the AC50 is 44.9 µM (active) and 20 µM (active).
